From the supplement of paper PMC3484114
± gives the standard deviation.

tested on: OVCAR-3-derived ovarian cancer stem-like cells (spheroids); experiment: cell growth relative to untreated control; higher = more growth (less inhibition); conditions: 2.29 µM; 96 h
Summary of the method: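 OVCAR-3 spheroid-derived stem-like cells were trypsin-dissociated, seeded at 50,000 cells/mL in stem cell medium in ultra-low attachment 96-well plates and preincubated 24 h. Compounds were then added at 2.29 uM for 96 h at 37°C, 5% CO2, in 4 replicate wells. Viability was read as TOX8 resazurin fluorescence (ex 560/em 590 nm) after 4 h. Percent growth was calculated relative to untreated wells after blank subtraction and Grubbs outlier removal.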

Row | Compound | cell growth
1 | COC1CC(OC2CCC3(C=O)C4CCC5(C)C(C6=CC(=O)OC6)CCC5(O)C4CCC3(O)C2)OC(C)C1OC1OC(CO)C(O)C(O)C1O (configuration not stated) | 8.05 ± 3.3%
2 | CO[C@@H]1[C@H](O)C[C@@H](O[C@@H]2C[C@H](Oc3cc4cc5c(c(O)c4c(O)c3C)C(=O)[C@@H](O[C@H]3C[C@@H](O[C@H]4C[C@@H](O[C@H]6C[C@](C)(O)[C@@H](OC(C)=O)[C@H](C)O6)[C@H](O)[C@@H](C)O4)[C@H](O)[C@@H](C)O3)[C@H]([C@H](OC)C(=O)[C@@H](O)[C@@H](C)O)C5)O[C@H](C)[C@@H]2OC(C)=O)O[C@@H]1C | 12.5 ± 3.1%
3 | C=C1C(=O)O[C@@H]2C[C@@H](C)[C@@H]3C=CC(=O)[C@@]3(C)[C@@H](O)[C@H]12 | 14.5 ± 2.5%
4 | CO[C@@H](/C(C)=C/C=C/C(C)=C/c1coc(C)n1)[C@@H](C)[C@@H]1C[C@H](O)[C@@]2(C)O[C@@H]2/C=C/[C@@H](C)[C@H]2C[C@H](CC(=O)O2)C[C@@H]2O[C@H]2C(=O)O1 | 40.6 ± 7.4%
5 | CO[C@H]1[C@@H](O)[C@@H](C)O[C@H](O[C@H]2[C@H](Oc3cccc4c(O)c5c(=O)oc6ccc(C)c7c(=O)oc(c34)c5c67)O[C@H](C)[C@H](O)[C@@H]2O)[C@@H]1O | 67.4 ± 17%
6 | CC1=C2C(=CC(C)(C)[C@@H]2O)C(=O)[C@](C)(O)C12CC2 | 20.3 ± 2.4%
7 | CCCNC1=C(C)C(=O)C2=C(C1=O)[C@H](COC(N)=O)[C@]1(OC)[C@@H]3N[C@@H]3CN21 | 60.4 ± 24%
8 | Cc1cc(N(CCCl)CCCl)ccc1/C=N/NC(=O)Cc1cc(=O)oc2cc(O)ccc12 | 113 ± 53%
9 | [O-][n+]1ccccc1[S-].[O-][n+]1ccccc1[S-].[Zn+2] | 95.8 ± 7.8%
10 | CCCC/C=C/C=C/C=C/CCCCCCCC(=O)OCC(COC(=O)CCCCCCC/C=C/C1C=CC(CCCC)C(C(=O)O)C1C(=O)O)OC(=O)CCCCCCC/C=C/C=C/C=C/CCCC.OCCNCO (configuration not stated) | 115 ± 16%
11 | CC12CCC3C(CCC4CC(OC(=O)Cc5ccc(N(CCCl)CCCl)cc5)CCC43C)C1CCC(=O)N2 (configuration not stated) | 52.8 ± 15%
12 | CC[C@](C)(O)C(=O)O[C@H]1C(=O)O[C@@H]2C[C@H]3C(C)=CC(=O)[C@@H](O)[C@]3(C)[C@H]3C4(O)OC[C@]32[C@@H]1[C@@H](C)[C@H]4O | 35.2 ± 15%
13 | CC1=CC(O)C(O)C2(C)C1CC1OC(=O)C(O)C3C(C)C(O)C4(O)OCC13C42 (configuration not stated) | 128 ± 36%
14 | CCOC(OC1=C(C#N)CCC1)C(C)[Se]c1ccccc1 (configuration not stated) | 147 ± 33%
15 | CC[C@@]1(O)C[C@H](OC2CC(N(C)C)C(O)C(C)O2)c2c(O)c3c(c(O)c2[C@H]1OC1CC(N(C)C)C(O)C(C)O1)C(=O)c1cccc(O)c1C3=O (some centres not stated) | 58.8 ± 56%
16 | COc1cc([C@H]2c3cc4c(cc3C[C@@H]3COC(=O)[C@H]32)OCO4)cc(OC)c1OC | 39.5 ± 18%
17 | COc1cc([C@@H]2c3cc4c(c(O)c3C[C@H]3COC(=O)[C@@H]32)OCO4)cc(OC)c1O | 20.4 ± 5.8%
18 | CCC[CH2][Sn]([CH2]CCC)([CH2]CCC)[O]c1cc(Cl)c(Cl)cc1Cl | 8.8 ± 3.7%
19 | CC(=O)O[C@H]1C(=O)[C@@]2(C)[C@H]([C@H](OC(=O)c3ccccc3)[C@]3(O)C[C@H](O)C(C)=C1C3(C)C)[C@]1(OC(C)=O)CO[C@@H]1C[C@@H]2O | 123 ± 26%
20 | COC1=C(C)C(=O)C2=C(C1=O)C(CO)N1C(C#N)C3CC4C(C1C2N1CCOC41)N3C (configuration not stated) | 14.9 ± 4.6%
21 | S=C=NCc1ccccc1 | 109 ± 28%
22 | C[N+](C)(C)CC1CCCC1=O (configuration not stated) | 95.5 ± 20%
